From PubChem
GPT2 inhibitor – blocks human glutamate pyruvate transaminase 2 | Q8TD30 | Recombinant GPT2, coupled pyruvate oxidase/HRP Amplex Red fluorescence | Potency, µM (series often up to 57.7 µM), without a hit: at the top dose activity change, negative = inhibition, usual class: inhibitors | hit rate 0.25% among 100,000 | AID 1671188; also: nearly all actives have a fitted effect of over 60% in size
Target sequence (Q8TD30 whole entry, looked up): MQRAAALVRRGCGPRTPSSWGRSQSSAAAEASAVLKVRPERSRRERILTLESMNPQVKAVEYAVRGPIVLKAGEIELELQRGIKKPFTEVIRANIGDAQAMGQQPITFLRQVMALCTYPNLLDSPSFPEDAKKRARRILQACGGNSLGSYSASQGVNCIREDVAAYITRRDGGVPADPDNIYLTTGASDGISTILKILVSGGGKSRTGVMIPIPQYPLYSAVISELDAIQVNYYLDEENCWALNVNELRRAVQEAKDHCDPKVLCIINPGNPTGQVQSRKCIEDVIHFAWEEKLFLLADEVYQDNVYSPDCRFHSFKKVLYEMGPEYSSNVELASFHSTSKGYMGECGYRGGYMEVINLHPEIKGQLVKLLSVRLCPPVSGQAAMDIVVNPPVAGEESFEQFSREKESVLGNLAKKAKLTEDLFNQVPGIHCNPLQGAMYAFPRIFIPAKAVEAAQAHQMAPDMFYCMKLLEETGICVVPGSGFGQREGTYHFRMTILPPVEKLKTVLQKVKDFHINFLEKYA
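Fluorescence of coupled pyruvate oxidase/HRP/Amplex Red system (50uM Amplex, 30 min, dark) reports pyruvate formed by GPT2. Enzyme reaction: 10ng/uL GPT2, 2mM L-alanine, 250uM a-KG, 30 min room temperature, pH 7.5; 50uM AOA control.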
NPR1 antag – antagonists of human natriuretic peptide receptor Npr1. HEK293 hNpr1 GloSensor cGMP, ANP-stimulated luminescence. P16066. Potency, µM (top dose mostly 46.3 µM), for the others: top-dose activity change, negative = inhibition, most hits filed as inhibitors. AID 1347048. hit rate 1.6% among 76,000; calls by dose curve; also: nearly all actives have a fitted effect of over 60% in size
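HEK293 cells stably expressing human Npr1 and cGMP GloSensor pGS-40F, loaded 2 h with 2% GloSensor reagent, given compound 30 min at room temperature. Luminescence read before and 20 min after 0.1 nM hNppA.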
FLuc inh – blocks purified firefly luciferase enzyme activity. purified P. pyralis luciferase, luminescence, biochemical. Potency, µM (doses to about 115 µM), actives largely listed as inhibitors. hit rate 2.5% among 76,000. AID 1347043; also: nearly all actives have a fitted effect of over 65% in size
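Luminescence read by CCD imaging after purified firefly luciferase (10nM final) was added to substrate buffer holding 10uM D-luciferin and 10uM ATP, pH 7.5, pre-dosed with compound.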
3T3 cytotox – cytotoxic compounds in NIH 3T3 cells. Potency, µM (highest dose often 96.7 µM), without a hit: at the highest dose activity change, negative = cytotoxicity, hits mostly inhibitors. AID 1345082. NIH 3T3 viability, CellTiter-Glo ATP luminescence, 48-72 h. hit rate 4.3% among 94,000; also: nearly all actives have a fitted effect of over 55% in size
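Mouse fibroblast NIH 3T3 cells, 400 per well, received compound via pintool and were incubated for 48 or 72 hr prior to CellTiter-Glo ATP luminescence measurement.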
HEK293 tox – cytotoxic compounds in HEK 293 cells; HEK 293 viability, ATP luminescence (CellTiter-Glo), 48-72 h; Potency, µM (highest dose often 115 µM), inactives show top-dose activity change, negative = cytotoxicity, usual class: inhibitors; hit rate 6.6% among 94,000; AID 1345083; also: nearly all actives have a fitted effect of over 60% in size
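Cells seeded first (HEK 293, 250 cells/well), then compound added by pintool. Incubation ran 48 or 72 hr at 37 degree Celsius. CellTiter-Glo was added and luminescence imaged after 10 min at room temperature.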
Active calls of the source: *; i = inactive; u = inconclusive; x = no result given; [ ] = dose if it differs, or a comment. Most compounds without a hit are left out; they make up all but 10% or so of the library. Unless noted, calls follow the shape of the dose curve; as a rule, active = well fitted curve in the direction sought with a large enough effect; inconclusive = small, poorly fitted or top-dose-only effect, or another doubt; inactive = no such curve, though single readings can be large; an effect the other way counts as inactive or inconclusive. % is scaled to controls: 0 for no effect and ±100 for the full control effect; potency is read from the fitted curve at half-maximal effect.

SMILES	GPT2 inhibitor	NPR1 antag	FLuc inh	3T3 cytotox	HEK293 tox
COc1cccc(-c2cccc(CN)c2)c1	-6%[88.5 µM]	x	x	u	-26%[172 µM]
COc1cccc(-c2ccc(C(=O)N3CCC(NC(=O)Cc4ccccn4)CC3)cc2)c1	i	x	x	-36%	u
COc1cccc(NC(=O)C2(C)CCc3cnc(NCc4ccccc4)nc32)c1 (stereo not given)	-10%[88.5 µM]	-24%[70.6 µM]	i	u	71µM*
Cc1ncc2c(c1CNC(=O)c1ccc(OC(F)F)cc1)CCNC2	3%	-1%	i	-7%	2%
O=C(Cn1nc2c(cc1=O)CCCCC2)N1CCN(Cc2ccccc2Cl)CC1	i	4%	i	-16%	u
CCOc1ccccc1C(=O)N1CC(=O)N(CCOc2ccccc2)CC(O)C1 (stereo not given)	x	x	x	-18%	u
O=C(NC1CCCC1)c1cccc2c1CCN2S(=O)(=O)c1ccccc1F	-1%	u	i	35µM*	u
COc1ccc(NC(=O)c2ccc3c(c2)N(S(C)(=O)=O)CC3)cc1Cl	u	u	1µM*	-23%	u
Cc1cc(C)c([S+](=O)([O-])c2nnn3c2nc(N2CCCCC2)c2ccccc23)c(C)c1	-11%	x	x	-19%	-19%
CN(C)C(=O)Cc1c[nH]c2ncc(-c3cccnc3)cc12	-8%[88.5 µM]	-1%[70.6 µM]	i	25µM*	-29%[230 µM]
COc1ccc(C(=O)N2CCCC(C(=O)N3CCC(N4CCCC4=O)CC3)C2)cc1 (stereo not given)	i	x	x	-8%	3%
COc1ccccc1Nc1ccnc(N2CCN(C(=O)NC(C)C)CC2)n1	i	x	x	u	u
O=C(C1CCCC1)N1CC2(CCN(C3CCCCC3)C2)Cc2ccccc21 (stereo not given)	i	x	x	u	45µM*
O=C(NC1CCN(Cc2cccc(-c3ccc(F)cc3F)c2)CC1)c1ccncc1	x	x	x	u	32µM*
Cc1nn(CC(=O)NCCN2CCOC2=O)c(=O)n1CCc1ccccc1	2%	0%	i	-4%	-5%
CN(C)c1ccc(CN2Cc3[nH]cnc3C[C@H]2c2nc(-c3ccccc3)no2)cc1	-17%[88.5 µM]	-4%[70.6 µM]	40µM*	u	u
CN(CCc1ccncc1)C(=O)CCc1ccnc(N2CCOCC2)c1	i	4%	i	0%	-22%
COc1cccc(-c2cc(C3CCN(C(=O)Nc4cc(Cl)ccc4C)CC3)[nH]n2)c1	-2%	-23%	u	u	45µM*
Cc1ccccc1-c1nc(-c2c(C)noc2C)cc2cc(CN(C)C)oc12	u	4%[70.6 µM]	i	28µM*	u
O=C(CCc1ccccc1)N1CCC(Oc2ccc(C(=O)N3CCOCC3)cn2)CC1	i	-7%	i	-20%	-21%
CNC1CCN(c2ccc(-c3nc(CCCc4ccccc4)no3)cn2)CC1	i[11.5 µM]	-5%	u	u	u
Cc1cn2nc(C(=O)NCc3ccc(C(F)(F)F)cc3)cc2c(N2CCCC2)n1	i	-10%	i	u	45µM*
COc1ccc(-c2[nH]nc3ncc(-c4ccc(CO)cc4)nc23)cc1F	3%[88.5 µM]	0%[70.6 µM]	i	28µM*	35µM*
CCC(=O)N1Cc2ccccc2CC2(CCN(CC3CCNCC3)CC2)C1	-6%	x	x	5%	-10%
O=C(c1ccsc1)N1CC(Oc2ccc(-c3nc(-c4ccccc4)no3)cc2)C1	-8%	2%	28µM*	-5%	-30%
SMILES	GPT2 inhibitor	NPR1 antag	FLuc inh	3T3 cytotox	HEK293 tox
C#CCNC(=O)C1CCCCN1Cc1ccc(-c2ccsc2)cc1 (stereo not given)	-4%	x	x	-39%	40µM*
CC1(CCCCc2ccccc2)COc2ccc(C(=O)NC3CCC(O)CC3)cc2N1 (stereo not given)	-10%[88.5 µM]	-5%[70.6 µM]	i	79µM*	71µM*
CC(=O)Nc1cccc(-c2nc(-c3c(C)noc3C)cc3c2cc(C)n3CCN(C)C)c1	u	7%[70.6 µM]	i	u	79µM*
COc1ncccc1-c1cnc2[nH]cc(CC(=O)Nc3ccccn3)c2c1	i	u	i	u	u
Fc1ccc(-c2ccc3ncc(Nc4ccncc4)n3n2)cc1	-1%[88.5 µM]	-2%[70.6 µM]	i	u	100µM*
CCN1C[C@H]2COc3ccccc3[C@H]2N(C(=O)c2ccc(C)cc2)CCC1=O	x	x	x	-30%	u
O=C(Nc1ccc(Cl)cc1Cl)c1ccc2ccnn2c1	2%[88.5 µM]	-5%[70.6 µM]	2.8µM*	-21%[138 µM]	u
COc1cccc(OC)c1-c1nc(C)c(C)cc1C(N)=O	-2%	-2%	i	-7%	1%
COc1cc([C@@H]2c3cc4c(cc3[C@H](O)[C@@H](CO)[C@@H]2C(=O)NC2CCCC2)OCO4)cc(OC)c1OC	i	-8%	i	u	u
CN(C)CCNC(=O)c1ccc(-c2ccc(N3CCCCCC3)nc2)cc1	i	-2%	u	18µM*	32µM*
O=C(NCc1cccc(Cl)c1)C1CCCN1c1nccc(Nc2ccccc2F)n1 (stereo not given)	5%	x	x	u	u
CNC(=O)c1cc(C2CC2)nc2c1c(C1CCN(C(=O)c3ccccn3)C1)nn2C (stereo not given)	x	x	x	-13%	-21%
COCCN1CCC2(C1)CN(C)c1ccc(C(=O)NCc3ccccc3)cc12 (stereo not given)	3%[88.5 µM]	3%[70.6 µM]	20µM*	u	u
COc1cc(OC)cc(C(=O)N2CCC3(CC2)N=C(c2ccccc2)NO3)c1	i	1%	i	i	-5%
Cc1ccc(NC(=O)c2ccc3c(c2)N(C)C2CCCN2C3=O)cc1 (stereo not given)	4%	-23%	22µM*	i	5%
CC(C)N1C(=O)C2(CCCC2)C1C(=O)NCc1ccccn1 (stereo not given)	i	5%	i	-6%	-12%
Cc1noc(C)c1-c1cc2cc(C(C)C)oc2c(NC2CCN(C)CC2)n1	-8%[88.5 µM]	5%[70.6 µM]	i	u	32µM*
NC(=O)c1cccc(CN2CCC3(Cc4ccccc4N(C(=O)c4ccc(Cl)cc4)C3)C2)c1 (stereo not given)	u	x	x	u	35µM*
c1ccc(-c2ccc3ncc(Nc4ncccn4)n3n2)cc1	i	1%[70.6 µM]	i	u	u
COc1cncc(-c2cn(C)c(=O)n3cc(CNc4ccccc4)nc23)c1	i	-9%[70.6 µM]	i	u	u
